Consider 70 compounds from PubChem BioAssay AID1347418 (Sanford-Burnham Center for Chemical Genomics, 2020).

Each structure is given as a SMILES string. Screen size: about 1,300 compounds; about 750 (58%) were called active. The list shows a part of the results.

By inhibition is commonly meant the relative decrease from the control value, in per cent.

The target of the assay is Sulfhydryl oxidase 1 (Homo sapiens) (UniProt O00391). Kind of assay: inhibition of human sulfhydryl oxidase QSOX1 – biochemical, ROS-Glo H2O2 luminescence, HTS, primary screen (AID 1347418). Conditions: recombinant QSOX1, ROS-Glo H2O2 luminescence, at 12.5 µM, active compounds read high; active = any value above zero unless noted.
Sequence of Sulfhydryl oxidase 1 (Homo sapiens) (O00391 whole entry, looked up): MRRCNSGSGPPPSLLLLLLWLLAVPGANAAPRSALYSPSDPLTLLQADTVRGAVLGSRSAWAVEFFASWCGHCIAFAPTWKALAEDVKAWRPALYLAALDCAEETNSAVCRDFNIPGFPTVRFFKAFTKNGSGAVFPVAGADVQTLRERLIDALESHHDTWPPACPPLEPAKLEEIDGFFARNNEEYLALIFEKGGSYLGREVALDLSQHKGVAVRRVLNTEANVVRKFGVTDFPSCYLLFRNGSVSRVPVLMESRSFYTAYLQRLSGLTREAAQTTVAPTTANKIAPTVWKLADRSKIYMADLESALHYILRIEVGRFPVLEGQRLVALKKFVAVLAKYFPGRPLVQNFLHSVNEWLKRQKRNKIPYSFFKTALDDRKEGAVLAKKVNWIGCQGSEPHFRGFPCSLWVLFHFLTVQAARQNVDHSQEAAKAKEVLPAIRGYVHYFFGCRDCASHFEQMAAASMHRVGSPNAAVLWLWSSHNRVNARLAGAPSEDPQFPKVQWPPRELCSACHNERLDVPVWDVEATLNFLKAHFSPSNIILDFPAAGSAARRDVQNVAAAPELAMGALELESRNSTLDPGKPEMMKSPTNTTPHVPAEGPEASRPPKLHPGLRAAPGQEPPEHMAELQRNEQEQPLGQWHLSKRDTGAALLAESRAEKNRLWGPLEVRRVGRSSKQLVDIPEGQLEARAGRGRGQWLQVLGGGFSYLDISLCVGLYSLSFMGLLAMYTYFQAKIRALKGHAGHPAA
On to `NCCc1c[nH]c2ccccc12`, for which the inhibition is 5.9% [setting not given] (active). On to `C=CCN1CC[C@]23c4c5ccc(O)c4O[C@@H]2/C(=N/N=C2\CC[C@@]4(O)C6Cc7ccc(O)c8c7[C@@]4(CCN6CC=C)[C@@H]2O8)CC[C@@]3(O)C1C5`, for which the inhibition is 1.8% (active). As to `O=P1(N(CCCl)CCCl)NCCCO1` (stereo not given), the inhibition was 4.8% (active). Then `C=C(C)[C@H]1Cc2c(ccc3c2O[C@@H]2COc4cc(OC)c(OC)cc4[C@@H]2C3=O)O1`, with 8.2% [setting not given] (active); and `C[C@H](N)CN1CCc2ccc(Br)cc21`, with 35.7% (active). For `CCS(=O)(=O)Nc1cccc(C(=C2CCCCC2)c2cnc[nH]2)c1`, the inhibition was 1.9% (active). Then `S=C(NC1CCCCC1)N1CCC(c2cnc[nH]2)CC1`, with -1.7% (inactive). Under `COc1cc(C(O)CN)ccc1O` (stereo not given) stands 4.4% (active).

For the compound `O=C(O)c1cc[c]([Hg][Cl])cc1`, the inhibition was -7.7% (inactive). With `Cn1c(CCCC(=O)O)nc2cc(N(CCCl)CCCl)ccc21`, the inhibition is 33.3% (active). Under `CCCN(CCC)[C@@H]1CCc2ccc(O)cc2C1` stands 6.3% (active); under `Nc1ccncc1`, -1% [setting not given] (inactive); under `Cc1o[nH]c(=O)c1CC(N)C(=O)O` (stereo not given), 4.2% (active). For `O=C(O)CCCc1ccc(N(CCCl)CCCl)cc1`, the inhibition was 4.4% [setting not given] (active). Under `COc1ccc2c(c1)C13CCCCC1C(C2)N(C)CC3` (stereo not given) stands -2.3% [setting not given] (inactive); under `C[C@@H]1O[C@@H](O[C@H]2C[C@@H](O)[C@]3(CO)[C@H]4[C@H](O)C[C@]5(C)[C@@H](C6=CC(=O)OC6)CC[C@]5(O)[C@@H]4CC[C@]3(O)C2)[C@H](O)[C@H](O)[C@H]1O`, 1.8% [setting not given] (active); under `C[C@@H]1O[C@@H](O[C@H]2C[C@@H](O)[C@]3(CO)[C@@H]4C(CC[C@]3(O)C2)[C@@]2(O)CC[C@H](C3COC(=O)C3)[C@@]2(C)C[C@H]4O)[C@H](O)[C@H](O)[C@H]1O` (stereo not given in full), -6.9% (inactive). With `CN1CC[C@@]2(C)c3cc(O)ccc3N(C)C12` (stereo not given in full), the inhibition was 15.2% (active). On to `CN1CCc2cccc(Cl)c2CC1`, for which the inhibition was -4.5% (inactive). On to `CCCN(CCC)CCc1ccc(O)c(O)c1`, for which the inhibition was 14.4% (active).

Consider `O=C1NCN(c2ccccc2)C12CCN(CC1COc3ccccc3O1)CC2` (stereo not given), for which the inhibition was -3.1% (inactive). On to `CN(N=O)c1cc(O)ccc1O`, for which the inhibition is 4.1% (active). Under `COc1ccccc1N1CCNCC1` stands -0.9% [setting not given] (inactive); under `NCCc1c[nH]c2ccc(O)cc12`, 23.8% (active). Take `COC(=O)C1=CCCN(C)C1`: the inhibition was 0.8% [setting not given] (active).

Consider `CP(=O)(O)C1=CCNCC1`, for which the inhibition is 0.8% (active). Regarding `C[C@]12N[C@H](Cc3ccccc31)c1ccccc12`, the inhibition was 2.8% [setting not given] (active). As to `O=S1(=O)N(CCN2CC=C(c3c[nH]c4cc(F)ccc34)CC2)c2cccc3c2N1CCC3`, the inhibition is 4.2% (active).

For `CCCCCCCCCCCCCC(=O)O[C@@H]1[C@@H](C)[C@@]2(O)[C@@H](C=C(CO)C[C@@]3(O)C(=O)C(C)=C[C@@H]23)C2C(C)(C)[C@@]21OC(C)=O` (stereo not given in full), the inhibition was 1.1% (active). With `Cc1c(C(=O)c2cccc3ccccc23)c2cccc3c2n1[C@H](CN1CCOCC1)CO3`, the inhibition was 7.5% [setting not given] (active). Under `COc1ccc2[nH]cc(CCN)c2c1` stands -1.9% [setting not given] (inactive); under `CCCn1c(C)c(C(=O)c2ccc3ccccc3c2)c2ccccc21`, 3.4% [setting not given] (active). On to `C=CCN(C1=NCCN1)c1c(Cl)cccc1Cl`, for which the inhibition is -6.5% (inactive). Turning to `O=C1C=CC(=O)C=C1`, the inhibition was -2.3% (inactive). Under `CN[C@@H]1C[C@@H](c2ccc(Cl)c(Cl)c2)c2ccccc21` stands -1.2% (inactive); under `c1ccc(CCCN2CCN(CCOC(c3ccccc3)c3ccccc3)CC2)cc1`, 7% (active). Under `CC(=O)c1c(O)c(C)c(O)c(Cc2c(O)c3c(c(C(=O)/C=C/c4ccccc4)c2O)OC(C)(C)C=C3)c1O` stands 0.8% (active); under `CCN(CCCl)Cc1ccccc1Br`, 1.5% (active). In the case of `CNc1ccc2oc(C[C@H]3O[C@@]4(CC[C@H]3C)O[C@H]([C@H](C)C(=O)c3ccc[nH]3)[C@H](C)C[C@H]4C)nc2c1C(=O)O`, the inhibition was 14.2% [setting not given] (active). In the case of `CC(C)(C)NCC(O)c1ccccc1Cl` (stereo not given), the inhibition was -0.6% (inactive). With `CC1(C(=O)O)C2CCC(O2)C1(C)C(=O)O` (stereo not given), the inhibition is -3.3% (inactive). With `CC(C)=CCOc1c2occc2cc2ccc(=O)oc12`, the inhibition was 2.6% [setting not given] (active). Under `O=C1/C(=C/c2ccccc2)C[C@@]2(O)[C@H]3Cc4ccc(O)c5c4[C@@]2(CCN3CC2CC2)[C@H]1O5` stands -0.8% [setting not given] (inactive); under `NCC(CP(=O)(O)O)c1ccc(Cl)cc1` (stereo not given), 0.1% (active). Then `Oc1ccc2c3c1O[C@H]1c4oc5ccccc5c4C[C@@]4(O)C(C2)N(CC2CC2)CCC314` (stereo not given in full), with 1.7% [setting not given] (active); and `Cc1cccc(C)c1NC1=NCCCS1`, with 0.2% [setting not given] (active); and `c1ccc2cc(CC3=NCCN3)ccc2c1`, with -1.3% [setting not given] (inactive). For `O=[N+]([O-])/C=C/c1ccc2c(c1)OCO2`, the inhibition was -5.8% (inactive). With `CC(Cc1ccc(OCC(=O)O)cc1)NCC(O)c1cccc(Cl)c1` (stereo not given), the inhibition was -3.3% (inactive). Under `CNCCc1ccc(O)c(O)c1` stands 7.7% (active); under `CCCN(CCC)C1Cc2cc(OC)c(OC)cc2C1`, -0.2% (inactive); under `O=C(O)c1nn(Cc2ccc(Cl)cc2Cl)c2ccccc12`, 6.3% [setting not given] (active). For the compound `COc1ccc(C(=O)N2CCCC2=O)cc1`, the inhibition was -3% [setting not given] (inactive). Regarding `CO[C@H]1CC=C2CCN3CCC4=C(CC(=O)OC4)[C@]23C1`, the inhibition was 0.6% (active). Regarding `CCCN(CCC)C1CCc2cccc(O)c2C1` (stereo not given), the inhibition is -7.7% (inactive).

In the case of `COC(=O)N1CCN(C(=O)Cc2ccc(Cl)c(Cl)c2)C(CN2CCCC2)C1` (stereo not given), the inhibition was -0.5% (inactive). On to `CC(N)c1cccc(Cl)c1Cl` (stereo not given), for which the inhibition is 6.2% (active). With `CS(=N)(=O)CC[C@H](N)C(=O)O` (stereo not given in full), the inhibition is 2% (active). `c1ccc2c(c1)OCC(C1=NCCN1)O2` (stereo not given): the inhibition is -2.6% (inactive). For `NC(N)=NOCC[C@H](N)C(=O)O`, the inhibition is 4% [setting not given] (active). In the case of `CCC1(C2=NCCN2)Cc2ccccc2O1` (stereo not given), the inhibition is -2.6% (inactive). Take `NC(Cc1cc(O)c(O)cc1O)C(=O)O` (stereo not given): the inhibition is 12% (active). `Cn1cnc(CCN)c1`: the inhibition is -4.6% (inactive). For `CCCN(CCC)CCc1c[nH]c2ccc(C(N)=O)cc12`, the inhibition was -6.3% [setting not given] (inactive).

As to `NC(Cc1ccc(N(CCCl)CCCl)cc1)C(=O)O` (stereo not given), the inhibition was 32.1% (active). With `CC(C)(O)[C@@H]1[C@H]2OC(=O)[C@@H]1[C@]1(O)C[C@H]3O[C@]34C(=O)O[C@H]2[C@]14C` (tested in a mixture with another compound), the inhibition was -1.5% (inactive).

Consider `NC(=O)CI`, for which the inhibition was -1.4% (inactive). Then `CCCCc1ccc(C(=O)O)nc1`, with -1.9% (inactive); and `NC(CCP(=O)(O)O)C(=O)O` (stereo not given), with 2.8% (active). Then `CCN1C[C@@]2(COC)C3[C@@H](OC)C4[C@@H]1C3([C@@H]1C[C@@]3(O)[C@H](OC(=O)c5ccccc5)[C@@H]1[C@]4(OC(C)=O)[C@@H](O)[C@@H]3OC)[C@H](OC)C[C@H]2O`, with 2.6% (active).
